Source: the supplement of paper PMC11001985

compound: C#CCNC(=O)CCSSCCC(=O)NCCc1ccc(C=O)c(C=O)c1; test: lysine labeling ratio R10:1 (500 µM / 50 µM probe), SILAC-ABPP in living cells; higher = lower intrinsic lysine reactivity toward the probe, active = 2 or less; conditions: HeLa; probe concentrations 500 vs 50 µM
Summary of the method: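 R, given per lysine, is the filtered median high-probe/low-probe MS1 peptide ratio, with the median then taken across forward and reverse replicates. Cells were living SILAC light and heavy HeLa cells in PBS at room temperature, labelled with 50 µM or 500 µM of an alkyne-tagged, disulfide-linked lysine probe. The ceiling applied is 20.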

UniProt P11717, sequence (P11717 whole entry): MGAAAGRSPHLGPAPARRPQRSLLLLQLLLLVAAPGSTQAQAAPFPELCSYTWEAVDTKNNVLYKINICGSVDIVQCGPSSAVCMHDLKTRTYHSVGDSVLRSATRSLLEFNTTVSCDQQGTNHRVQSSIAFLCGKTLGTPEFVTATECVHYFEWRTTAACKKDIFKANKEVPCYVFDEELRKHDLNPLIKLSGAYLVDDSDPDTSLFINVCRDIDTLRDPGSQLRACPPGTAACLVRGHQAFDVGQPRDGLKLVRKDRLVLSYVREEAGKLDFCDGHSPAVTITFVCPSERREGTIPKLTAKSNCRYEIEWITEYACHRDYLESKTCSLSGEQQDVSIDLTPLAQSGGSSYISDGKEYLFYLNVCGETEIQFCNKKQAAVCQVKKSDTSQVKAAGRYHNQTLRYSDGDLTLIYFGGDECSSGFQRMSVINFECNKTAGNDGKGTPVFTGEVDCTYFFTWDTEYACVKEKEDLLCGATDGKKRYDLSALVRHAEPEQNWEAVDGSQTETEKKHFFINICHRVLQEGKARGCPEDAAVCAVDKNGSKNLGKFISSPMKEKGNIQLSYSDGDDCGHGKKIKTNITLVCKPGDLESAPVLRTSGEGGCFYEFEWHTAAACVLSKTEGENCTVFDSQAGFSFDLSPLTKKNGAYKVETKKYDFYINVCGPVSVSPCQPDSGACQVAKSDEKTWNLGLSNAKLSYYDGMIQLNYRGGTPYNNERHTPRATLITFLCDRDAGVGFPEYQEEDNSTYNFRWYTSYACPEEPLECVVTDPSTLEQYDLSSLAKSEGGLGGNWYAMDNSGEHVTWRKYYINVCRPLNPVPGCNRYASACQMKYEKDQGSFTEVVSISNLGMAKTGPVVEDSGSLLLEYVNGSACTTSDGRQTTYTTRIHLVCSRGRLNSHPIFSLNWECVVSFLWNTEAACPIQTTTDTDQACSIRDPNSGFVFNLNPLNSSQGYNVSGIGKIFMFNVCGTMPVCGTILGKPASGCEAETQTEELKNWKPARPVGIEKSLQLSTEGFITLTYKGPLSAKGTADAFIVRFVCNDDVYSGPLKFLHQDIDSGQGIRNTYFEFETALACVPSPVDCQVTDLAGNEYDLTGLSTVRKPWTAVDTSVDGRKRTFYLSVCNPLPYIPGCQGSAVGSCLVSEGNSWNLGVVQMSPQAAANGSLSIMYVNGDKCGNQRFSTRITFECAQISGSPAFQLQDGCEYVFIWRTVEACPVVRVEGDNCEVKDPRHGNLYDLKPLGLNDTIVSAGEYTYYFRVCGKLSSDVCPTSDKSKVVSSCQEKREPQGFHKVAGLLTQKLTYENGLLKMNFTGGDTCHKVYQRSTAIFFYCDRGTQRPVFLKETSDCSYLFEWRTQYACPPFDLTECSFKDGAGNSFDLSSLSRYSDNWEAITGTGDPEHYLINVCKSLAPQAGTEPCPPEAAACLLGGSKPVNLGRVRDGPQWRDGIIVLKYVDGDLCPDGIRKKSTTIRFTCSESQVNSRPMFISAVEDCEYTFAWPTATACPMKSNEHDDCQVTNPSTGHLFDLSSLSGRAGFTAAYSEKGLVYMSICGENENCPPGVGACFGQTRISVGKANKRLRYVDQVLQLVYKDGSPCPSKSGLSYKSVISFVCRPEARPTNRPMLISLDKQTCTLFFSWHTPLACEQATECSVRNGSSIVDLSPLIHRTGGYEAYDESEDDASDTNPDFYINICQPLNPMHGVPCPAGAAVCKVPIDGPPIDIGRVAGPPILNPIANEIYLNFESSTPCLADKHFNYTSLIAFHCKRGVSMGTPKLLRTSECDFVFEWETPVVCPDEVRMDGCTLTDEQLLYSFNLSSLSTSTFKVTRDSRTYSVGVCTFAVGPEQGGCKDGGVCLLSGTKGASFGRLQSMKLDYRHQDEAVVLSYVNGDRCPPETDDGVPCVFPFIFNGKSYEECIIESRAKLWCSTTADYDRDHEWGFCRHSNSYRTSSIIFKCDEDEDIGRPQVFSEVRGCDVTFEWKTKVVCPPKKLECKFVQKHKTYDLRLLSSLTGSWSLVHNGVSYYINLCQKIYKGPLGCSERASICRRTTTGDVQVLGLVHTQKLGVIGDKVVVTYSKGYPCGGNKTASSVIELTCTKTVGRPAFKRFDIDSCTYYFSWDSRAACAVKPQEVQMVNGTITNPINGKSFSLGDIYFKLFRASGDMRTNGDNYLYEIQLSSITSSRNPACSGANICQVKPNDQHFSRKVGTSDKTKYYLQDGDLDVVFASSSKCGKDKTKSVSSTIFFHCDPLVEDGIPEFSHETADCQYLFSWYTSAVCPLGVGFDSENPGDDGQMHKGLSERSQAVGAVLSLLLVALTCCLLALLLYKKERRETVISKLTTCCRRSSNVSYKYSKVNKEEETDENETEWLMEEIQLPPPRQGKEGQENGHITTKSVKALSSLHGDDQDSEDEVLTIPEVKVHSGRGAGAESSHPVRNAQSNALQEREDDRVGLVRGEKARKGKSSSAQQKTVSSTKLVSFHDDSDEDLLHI
UniProt P30041, sequence (P30041 whole entry): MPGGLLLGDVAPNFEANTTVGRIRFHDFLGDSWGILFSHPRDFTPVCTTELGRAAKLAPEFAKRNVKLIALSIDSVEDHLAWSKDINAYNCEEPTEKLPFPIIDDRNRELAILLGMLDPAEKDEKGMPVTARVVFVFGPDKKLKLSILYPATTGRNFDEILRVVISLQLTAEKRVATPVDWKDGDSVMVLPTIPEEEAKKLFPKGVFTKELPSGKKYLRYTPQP
UniProt P13612, sequence (P13612 whole entry): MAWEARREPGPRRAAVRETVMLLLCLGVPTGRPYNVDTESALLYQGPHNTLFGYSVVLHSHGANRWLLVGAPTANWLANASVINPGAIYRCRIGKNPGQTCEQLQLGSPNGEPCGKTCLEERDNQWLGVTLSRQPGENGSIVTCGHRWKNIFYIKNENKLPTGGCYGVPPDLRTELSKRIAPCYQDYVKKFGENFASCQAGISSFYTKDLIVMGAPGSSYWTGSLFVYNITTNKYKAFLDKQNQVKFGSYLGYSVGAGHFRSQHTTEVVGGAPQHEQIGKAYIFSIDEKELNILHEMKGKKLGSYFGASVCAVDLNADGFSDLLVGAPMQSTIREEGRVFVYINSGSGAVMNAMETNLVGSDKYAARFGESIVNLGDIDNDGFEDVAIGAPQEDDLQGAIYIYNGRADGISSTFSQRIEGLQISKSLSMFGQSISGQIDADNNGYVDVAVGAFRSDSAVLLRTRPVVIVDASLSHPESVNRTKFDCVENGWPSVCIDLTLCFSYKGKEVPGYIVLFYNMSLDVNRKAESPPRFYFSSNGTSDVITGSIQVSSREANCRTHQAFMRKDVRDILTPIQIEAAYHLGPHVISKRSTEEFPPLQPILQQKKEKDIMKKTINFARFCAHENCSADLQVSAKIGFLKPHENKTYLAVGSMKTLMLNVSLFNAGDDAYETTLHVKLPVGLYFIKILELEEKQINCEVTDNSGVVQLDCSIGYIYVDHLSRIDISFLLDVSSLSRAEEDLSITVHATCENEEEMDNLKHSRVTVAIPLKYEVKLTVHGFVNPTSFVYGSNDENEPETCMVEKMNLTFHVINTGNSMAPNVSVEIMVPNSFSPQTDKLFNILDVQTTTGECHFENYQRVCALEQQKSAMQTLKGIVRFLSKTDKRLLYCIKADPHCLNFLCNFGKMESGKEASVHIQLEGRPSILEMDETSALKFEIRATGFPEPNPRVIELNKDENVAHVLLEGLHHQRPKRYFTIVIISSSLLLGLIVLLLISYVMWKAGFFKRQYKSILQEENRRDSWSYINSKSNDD
UniProt P30533, sequence (P30533 whole entry): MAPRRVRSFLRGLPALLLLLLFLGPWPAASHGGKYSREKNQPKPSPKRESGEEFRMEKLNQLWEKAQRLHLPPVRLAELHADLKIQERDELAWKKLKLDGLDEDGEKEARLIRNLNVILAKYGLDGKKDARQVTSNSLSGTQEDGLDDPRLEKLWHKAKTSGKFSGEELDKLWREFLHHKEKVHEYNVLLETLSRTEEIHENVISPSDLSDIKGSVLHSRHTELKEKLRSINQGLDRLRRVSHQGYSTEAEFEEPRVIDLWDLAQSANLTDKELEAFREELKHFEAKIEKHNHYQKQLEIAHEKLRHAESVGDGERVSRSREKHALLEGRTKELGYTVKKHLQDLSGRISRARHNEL
UniProt P09543, sequence (P09543 whole entry): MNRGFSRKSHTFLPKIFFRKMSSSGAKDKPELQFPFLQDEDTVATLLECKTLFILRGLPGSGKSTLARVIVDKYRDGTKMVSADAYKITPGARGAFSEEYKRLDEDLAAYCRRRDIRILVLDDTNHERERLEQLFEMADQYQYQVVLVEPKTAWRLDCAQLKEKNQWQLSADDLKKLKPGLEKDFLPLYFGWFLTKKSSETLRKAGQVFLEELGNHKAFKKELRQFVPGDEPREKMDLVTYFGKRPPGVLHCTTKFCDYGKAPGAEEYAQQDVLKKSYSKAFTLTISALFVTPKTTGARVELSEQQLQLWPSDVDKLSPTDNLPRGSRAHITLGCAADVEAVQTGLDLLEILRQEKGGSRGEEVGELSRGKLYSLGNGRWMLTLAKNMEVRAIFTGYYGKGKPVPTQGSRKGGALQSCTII
UniProt P12429, sequence (P12429 whole entry): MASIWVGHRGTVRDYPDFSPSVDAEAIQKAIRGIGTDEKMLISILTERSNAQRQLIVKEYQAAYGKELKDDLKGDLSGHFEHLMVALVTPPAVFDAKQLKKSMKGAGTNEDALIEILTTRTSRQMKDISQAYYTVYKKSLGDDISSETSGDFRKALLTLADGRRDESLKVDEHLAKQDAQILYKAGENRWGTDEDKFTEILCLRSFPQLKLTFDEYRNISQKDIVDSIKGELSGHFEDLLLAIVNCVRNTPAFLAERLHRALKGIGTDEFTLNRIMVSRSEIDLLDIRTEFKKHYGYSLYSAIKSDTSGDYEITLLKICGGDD

Lysine labeling ratio R10:1, inactive:
PRDX6 (lysine site: K56) (UniProt P30041) 3.23
CELSR2 (lysine site: K2121) (UniProt Q9HCU4) 2.98
SEMA3C (lysine site: K247) (UniProt Q99985) 4.79
MCAM (lysine site: K286) (UniProt P43121) 2.67
DSG2 (lysine site: K561) (UniProt Q14126) 6.57
CADM1 (lysine site: K93) (UniProt Q9BY67) 4.95
CNP (lysine site: K101) (UniProt P09543) 2.62

Lysine labeling ratio R10:1, active:
IGF2R (lysine site: K1576) (UniProt P11717) 0.605
UniProt Q15149 (lysine site: K1923) 1.36
ITGA4 (lysine site: K526) (UniProt P13612) 1.76
LRPAP1 (lysine site: K182) (UniProt P30533) 0.73
IMPDH2 (lysine site: K422) (UniProt P12268) 1.55
ANXA3 (lysine site: K263) (UniProt P12429) 1.92
VCL (lysine site: K778) (UniProt P18206) 1.11
AGRN (lysine site: K1368) (UniProt O00468) 1.88
UniProt Q8IWU5 (lysine site: K443) 1.5
ROR2 (lysine site: K382) (UniProt Q01974) 1.95
